The campaign covered roughly 16,000 compounds. About 4,000 (25%) were called active. About 26% were inconclusive and are not listed. Calls come from the whole dose curve; as a rule, active = well fitted curve in the direction sought with a large enough effect; inconclusive = small, poorly fitted or top-dose-only effect, or effect the other way; inactive = no such curve, though single readings can be large or run the other way. A selection follows. Numbered stars: 1 amine (or outer) side, 2 acyl side, 3 side chain; on linkers, the order of the positions; unused ones are H or OH. Bridge positions count the residues as written; N and C are the ends. Square brackets hold non-standard residues; d marks the D form. Peptide text beside a SMILES is read from it. I, II: the chains in the order shown. Actinocin(9to1) = Cc1c2oc3c(C)ccc(C(=O)[*:1])c3nc-2c(C(=O)[*:2])c(N)c1=O; aThr = C[C@H](O)[C@H](N)C(=O)O; NMeV = CN[C@H](C(=O)O)C(C)C; Sar = CNCC(=O)O
target: Cytochrome P450 2C9 (Homo sapiens) (UniProt P11712); test: Cytochrome panel assay with activity outcomes; conditions: recombinant CYP, pro-luciferin dealkylation, luminescence, p450-cyp2c9; series mostly up to 57.1 µM; activity, negative = inhibition: at the top concentration
% is set by controls: 0 for no effect and ±100 for the full control effect.

Cytochrome P450 2C9 (Homo sapiens), sequence (P11712 whole entry, looked up): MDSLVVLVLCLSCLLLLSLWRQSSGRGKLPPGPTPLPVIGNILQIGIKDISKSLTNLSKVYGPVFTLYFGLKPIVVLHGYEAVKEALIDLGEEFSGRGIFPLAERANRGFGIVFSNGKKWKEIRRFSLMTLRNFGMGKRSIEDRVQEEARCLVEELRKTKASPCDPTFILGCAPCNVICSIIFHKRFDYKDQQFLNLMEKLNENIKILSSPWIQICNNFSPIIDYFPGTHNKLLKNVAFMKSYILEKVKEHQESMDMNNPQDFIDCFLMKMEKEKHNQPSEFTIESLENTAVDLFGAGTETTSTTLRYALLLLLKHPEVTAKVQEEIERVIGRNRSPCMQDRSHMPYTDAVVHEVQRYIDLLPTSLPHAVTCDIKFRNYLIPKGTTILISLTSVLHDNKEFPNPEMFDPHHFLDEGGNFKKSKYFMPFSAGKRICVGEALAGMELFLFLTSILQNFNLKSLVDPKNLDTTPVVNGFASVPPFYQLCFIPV

SMILES | activity, negative = inhibition | AC50
Clc1ccc(COn2c(-c3ccccc3)nc3ccccc32)cc1 | – | 10 µM (active)
CCOc1ccc(OCC)c(-c2c(=O)n(OCc3ccccc3C(=O)OC)c3ccccc3[n+]2[O-])c1 | – | 14.1 µM (active)
CC(C)(C)c1ccc(C(=O)NCc2ccc(Cl)cc2)cc1 | 9% (inactive) | –
CCCSc1nc(NCc2ccco2)c2c3c(sc2n1)COC(C)(C)C3 | – | 6.31 µM (active)
Cc1ccc(S(=O)(=O)Nc2ccccc2C(=O)c2ccc(C)c(C)c2)cc1 | 5.56% [at 11.4 µM] (inactive) | –
c1ccc(Nc2ncncc2-c2ccoc2)cc1 | 4.61% [at 2.29 µM] (inactive) | –
Cc1cc(C)cc(N(CC(=O)NCCSc2ccccn2)S(=O)(=O)c2ccccc2)c1 | – | 0.282 µM (active)
CC(=O)Oc1cc(C(C)C)c(OCCN(C)C)cc1C | – | inactive
CCOC(=O)c1sc(NS(=O)(=O)c2ccccc2)nc1C | – | 1 µM (active)
CCOC(=O)CC1C(=O)NCCN1S(=O)(=O)c1ccc(Cl)c(Cl)c1 (stereo not given) | 149% (inactive) | –
CCOC(=O)c1cnc(-c2ccccc2)nc1Oc1cccc(Cl)c1 | – | 11.2 µM (active)
CO[C@H]1COC(=O)C/C=C\[C@@H](C)[C@H](OC)COC(=O)[C@H]2CCCN2C(=O)C/C=C\[C@@H]1C | 12.3% [at 11.4 µM] (inactive) | –
COc1ccc2c(=O)cc(-c3ccncc3)oc2c1OC | -7.78% [at 11.4 µM] (inactive) | –
CC(C)CNC(=O)c1ccc(COc2ccc(Cl)cc2Cl)o1 | – | 3.55 µM (active)
C#CCCCCCCCCCCCCCCCC(=O)O | – | 12.6 µM (active)
Cc1cc(OC(=O)c2ccc(Cl)cc2Cl)nc(C)n1 | – | 5.62 µM (active)
NC(=S)c1ccc[n+]([C@@H]2O[C@@H](COP(=O)([O-])OP(=O)(O)OC[C@@H]3O[C@@H](n4cnc5c(N)ncnc54)[C@@H](OP(=O)(O)O)[C@H]3O)[C@@H](O)[C@H]2O)c1 | -19.2% (inactive) | –
O=C(N/N=C/c1cccc(Oc2ccccc2)c1)c1cccc(Br)c1 | – | 7.08 µM (active)
COc1ccc(-c2cc(C(F)(F)F)n3nc(C(=O)NCc4ccco4)c(Cl)c3n2)cc1 | – | 0.398 µM (active)
CC(C)[C@](N)(C(=O)O)c1ccccc1 | -6.77% [at 11.4 µM] (inactive) | –
COc1cccc(Nc2ncc3ncc(=O)n(C)c3n2)c1 | -22.8% (inactive) | –
N#Cc1c(-c2ccccc2)no[n+]1[O-] | 4.32% (inactive) | –
Cc1cc(NC(=O)NC(=O)c2ccc(F)cc2F)n[nH]1 | 2.2% (inactive) | –

SMILES | activity, negative = inhibition | AC50
Cc1cnc(CNc2ncnc3ccc(-c4ccccc4C)cc23)cn1 | 0.0371% [at 2.29 µM] (inactive) | –
CCC(=O)Nc1ccc2c(c1)C(=O)c1ccccc1C2=O | – | 3.16 µM (active)
COc1ccc(-n2ccnc2SCC(=O)Nc2ccc(OC)cc2OC)cc1 | – | 4.47 µM (active)
Cc1ccc(NC(=O)/C(=C\c2ccc([N+](=O)[O-])cc2)NC(=O)c2ccccc2)cc1 | – | 11.2 µM (active)
COc1cc2nc(N3CCN(C(=O)OCc4ccccc4)[C@H](C(=O)NC(C)(C)C)C3)nc(N)c2cc1OC | -9.68% (inactive) | –
COC(=O)N1CCC2(CC1)CN(C(=O)Nc1ccc(OC)cc1)C2 | -26.8% (inactive) | –
COc1ccccc1CNc1cc(-c2ccccc2C)ncn1 | -15.1% [at 2.29 µM] (inactive) | –
CC(C)Cn1c(-c2nn(C)cc2Cl)n[nH]c1=S | – | inactive
Cc1c2oc3c(C)ccc(C(=O)N[C@@H]4C(=O)N[C@@H](C(C)C)C(=O)N5CCC[C@@H]5C(=O)N(C)CC(=O)N(C)[C@@H](C(C)C)C(=O)O[C@H]4C)c3nc-2c(C(=O)N[C@@H]2C(=O)N[C@@H](C(C)C)C(=O)N3CCC[C@@H]3C(=O)N(C)CC(=O)N(C)[C@@H](C(C)C)C(=O)O[C@H]2C)c(N)c1=O (I: [aThr]V[dP][Sar][NMeV] / II: [aThr]V[dP][Sar][NMeV]; ester I:1-I:C, II:1-II:C; linker I:N-II:N via Actinocin(9to1)) | 11.9% (inactive) | –
CCCCCC(=O)N1CC2(CC(c3cccc(NC(=O)c4ccccc4)c3)=NO2)C[C@@H]1C(N)=O (stereo not given in full) | 20% (inactive) | –
COc1ccc(C2(C(=O)N3CCOCC3)CCCC2)cc1 | -17.7% (inactive) | –
COC(=O)CNC(=O)/C=C/c1ccc(OC)cc1 | -10.7% (inactive) | –
O=C(CNCCO)N1CCc2ccccc21 | -2.25% (inactive) | –
O=[N+]([O-])c1cccc(/C=N/Nc2cc(Cl)nc(-c3ccccc3)n2)c1 | -21.3% (inactive) | –
COC(=O)CNC(=O)CN1C(=O)N(c2ccc(Cl)cc2)C(N(O)C(=O)Nc2ccc(Cl)cc2)C1(C)C (stereo not given) | – | 14.1 µM (active)
Cc1ccc(C2CC2C(=O)NN)cc1 (stereo not given) | – | 14.1 µM (active)
CCOC(=O)c1sc2nc3c(cc2c1N)COC(C(C)C)C3 (stereo not given) | -14.7% (inactive) | –
COC(=O)N1CCC2(CCN(Cc3ccccc3OC)CC2)CC1 | 11.3% (inactive) | –
N#C[C@H](c1ccccc1)N1CCCN([C@@H](C#N)c2ccccc2)C1c1ccccc1O (stereo not given in full) | – | 3.16 µM (active)
COCCn1c(=O)c(-c2cn(C)c3ccccc23)nc2cnc(N3CCNCC3)nc21 | -26.8% (inactive) | –
COc1cccc(Cn2c(=O)c(CCc3ccccc3)nc3cnc(N(C)C)nc32)c1 | – | 10 µM (active)
N#Cc1sc2nc(-c3cccs3)cc(-c3ccc(Cl)cc3)c2c1N | – | 4.47 µM (active)
CCn1c(SCc2ccc(C#N)cc2)nnc1-c1ccc(S(=O)(=O)N2CCCCC2)cc1 | – | 4.47 µM (active)

SMILES | activity, negative = inhibition | AC50
COc1ccc(NC(=O)N2CC[C@@]3(CCCN(C(=O)c4cccc(F)c4)C3)C2)cc1 | -7.57% (inactive) | –
CC[C@H](C)C(=O)O[C@H]1CCC=C2C=C[C@H](C)[C@H](CC[C@@H]3C[C@H](O)CC(=O)O3)[C@H]21 | -8.33% (inactive) | –
CCCNC(=O)Nc1ccc2c(c1)nc(C)n2C | 5.83% (inactive) | –
N[C@@](CC(=O)O)(Cc1ccccc1)C(=O)O | -1.82% [at 11.4 µM] (inactive) | –
C=CCN1CCN(c2nc3ccccc3nc2C#N)CC1 | – | 20 µM (active)
COc1ccc(NC(=O)N2CCC3(CC2)CCN(C(=O)c2csnn2)CC3)cc1 | -5.5% (inactive) | –
CS(=O)(=O)Nc1ccc([N+](=O)[O-])cc1OC1CCCCC1 | -25% (inactive) | –
CC1CCCC(NC(=O)C2CCN(S(=O)(=O)N3CCOCC3)CC2)C1C (stereo not given) | -4.6% (inactive) | –
CC1CCN(c2ccccc2NC(=S)NC(=O)c2cccs2)CC1 | – | 5.01 µM (active)
O=C(c1ccco1)N1CCC[C@@]2(CCN(c3cccc(-c4ccccc4)c3)C2)C1 | – | 5.01 µM (active)
O=C(O)CCCc1ccc2ccc3ccccc3c2c1 | 17.3% [at 11.4 µM] (inactive) | –
c1ccc2nc(-c3ccncc3)ccc2c1 | – | 5.01 µM (active)
Cc1ccc(CS(=O)(=O)CCC(=O)NCCCOC(C)C)cc1 | -10.3% (inactive) | –
COc1ccc(N(CC(=O)NN=C2CCCC2)S(=O)(=O)c2ccccc2)cc1 | – | 10 µM (active)
Cc1nc(NS(=O)(=O)c2ccc(Br)cc2)c2c3c(sc2n1)CCC3 | – | 0.224 µM (active)
Cc1nn(Cc2c(F)c(F)c(F)c(F)c2F)c(C)c1NC(=O)c1c(-c2ccccc2)nn(-c2ccccc2)c1C | – | 7.08 µM (active)
CCn1c(=O)cc(OCC(=O)Nc2cccnc2)c2ccccc21 | – | 15.8 µM (active)
O=C(CCNC(=O)Cn1ccc2ccccc2c1=O)NCCCN1CCN(c2ccc(F)cc2)CC1 | -10.9% (inactive) | –
CN1CCN(c2ncc3ncc(=O)n(Cc4cccs4)c3n2)CC1 | -7.33% (inactive) | –
Cc1cccc(Sc2c([N+](=O)[O-])ncn2C)n1 | -5.86% (inactive) | –
COc1cc(C2C(C(=O)c3ccc(C)o3)=C(O)C(=O)N2CCc2ccccc2)ccc1O (stereo not given) | – | 7.08 µM (active)
CCOC(=O)CN1C(=O)Nc2ccc(Br)cc2C1c1ccccc1 (stereo not given) | – | 6.31 µM (active)
CNc1ncnc2c1ncn2[C@@H]1O[C@H](CO)[C@@H](O)[C@@H]1O | -2.78% [at 25.6 µM] (inactive) | –

SMILES | activity, negative = inhibition | AC50
OCCCNCc1ccccn1 | 9.34% [at 11.4 µM] (inactive) | –
CNc1ncnc2ccc(-c3cccc(NS(C)(=O)=O)c3)cc12 | -18.3% [at 2.29 µM] (inactive) | –
Cc1cc(NC(=O)C2C3C(=O)N(Cc4ccc(Cl)cc4)C(C(=O)NC(C)(C)C)C34C=CC2(C)O4)no1 (stereo not given) | -51.8% (inactive) | –
Nc1ccc(S(=O)(=O)Nc2ccc(Cl)nn2)cc1 | 15.8% [at 25.6 µM] (inactive) | –
O=C(c1c[nH]c(=O)n(-c2ccccc2)c1=O)N1CCc2ccccc21 | -29.8% (inactive) | –
CCOc1ccc(-n2c(SCC(=O)Nc3ccc4c(c3)OCCO4)nc3c(c2=O)SCC3)cc1 | – | 2.82 µM (active)
COc1ccc(CC(=O)O/N=C(\N)Cc2ccc(OC)cc2)cc1 | -27.8% (inactive) | –
CC(C)NC(=O)N1CCCC2(CCN(C(=O)c3cccc(F)c3)CC2)C1 | 24.4% (inactive) | –
Cc1cc2c(s1)CCCCC(=O)N2 | – | inactive
Cc1cc(SCC(=O)c2ccc(Br)cc2)cc(C)[o+]1 | – | 2.51 µM (active)
CCN(CC)CCOC(=O)c1c(C)n(C)c2ccc(OC)cc12 | 5.37% (inactive) | –
Cc1ccc(NC(=S)/C(=C(\[O-])c2ccc(C)c([N+](=O)[O-])c2)[n+]2ccccc2)cc1C | -13.7% (inactive) | –
C[C@]1(c2ccccc2)OC(C(=O)O)=CC1=O | 8.89% (inactive) | –
CNc1nc(-c2ccoc2)nc2ccccc12 | 13% [at 2.29 µM] (inactive) | –
C=CCn1c(SCC(=O)Nc2ncc(Cc3ccc(Br)cc3)s2)nnc1-c1ccncc1 | -0.753% (inactive) | –
Cn1cc(/C=N/n2cnc3scc(-c4ccccc4)c3c2=O)c2ccccc21 | – | 5.01 µM (active)
Fc1cccc(NC(=S)NCCCN2CCOCC2)c1 | 1.12% (inactive) | –
COc1ccc(-n2c(=O)c(C)nc3cnc(OC)nc32)cc1 | -17.6% (inactive) | –
CN(C)c1ccc(-c2cncnc2NCc2cccs2)cc1 | -23.6% [at 2.29 µM] (inactive) | –
O=C(CSc1nc2ccccc2o1)Nc1nc2ccccc2s1 | – | 3.98 µM (active)
CCc1ccc(NC(=O)CS(=O)CC(=O)NCCCc2ccccc2)cc1 (stereo not given) | – | 0.794 µM (active)
